# In publication PMC5540273 (PLoS ONE, 2017):
# Key:
# Settings in all cases: concentration: 1 μM,replicates: in singlicate; n = 1
# [1] = tested on: AAK1
# [2] = tested on: ABL1-nonphosphorylated
# [3] = tested on: ABL1-phosphorylated
# [4] = tested on: ABL2
# [5] = tested on: ACVR1B
# [6] = tested on: ACVR1
# [7] = tested on: ACVR2A
# [8] = tested on: ACVR2B
# [9] = tested on: ACVRL1
# [10] = tested on: T1, ADCK3
# T1 construct: gene CABC1
# 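Further: KINOMEscan kinase panel screen.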
Structure (SMILES),%Inh [1] [%],%Inh [2] [%],%Inh [3] [%],%Inh [4] [%],%Inh [5] [%],%Inh [6] [%],%Inh [7] [%],%Inh [8] [%],%Inh [9] [%],%Inh [10] [%]
Nc1nccc(-c2ccc3c(N)n[nH]c3c2)n1 [GSK1034945],65,0,0,9,0,0,0,44,0,1
NC(=O)Nc1sc(-c2ccc(F)cc2)cc1C(N)=O [GW789449],60,49,0,3,5,0,31,28,0,5
C[C@@H](Oc1cc(-n2cnc3cc(-c4cnn(C)c4)ccc32)sc1C(N)=O)c1ccccc1Cl [GSK580432],82,58,63,63,0,0,0,25,0,13
Cc1ccc(C(=O)Nc2ccc(Oc3ccc4nc(NC(=O)C5CC5)cn4c3)c(F)c2)c(=O)n1-c1ccccc1,0,100,98.3,83,0,0,0,16,0,13
Cn1ccc2ncnc(Oc3ccc(NC(=O)Nc4ccnc(C(F)(F)F)c4)c(Cl)c3)c21,18,68,10,5,0,11,4,13,63,0
Cn1ccc2ncnc(Oc3ccc(NC(=O)Nc4cncc(C(F)(F)F)c4)c(Cl)c3)c21,0,92.7,35,27,0,0,0,0,0,2
Cn1ccc2ncnc(Oc3ccc(NC(=O)Nc4cccc(C(F)(F)F)c4)c(F)c3)c21,15,88,51,29,0,0,32,36,7,18
Cl.Nc1n[nH]c2cc(-c3ccccn3)ccc12 [GSK2189892],17,0,0,0,0,10,0,6,0,11
CS(=O)c1ccc(-c2coc3ccc(-c4n[nH]c(=O)o4)cc23)cc1 (stereo not drawn),21,35,3,0,14,0,8,19,0,0
Cn1ccc2ncnc(Oc3ccc(NC(=O)Nc4cc(C(C)(C)C)on4)c(Cl)c3)c21,18,94.8,51,46,15,0,12,12,0,0
O=C(Nc1cccc(Oc2ccc3nccn3n2)c1)Nc1cccc(C(F)(F)F)c1,0,98.2,15,71,0,0,22,9,0,0
O=c1[nH]cc(-c2ccc(O)cc2)c2sc(-c3ccncc3)cc12 [GSK1033723],26,0,0,0,0,0,0,0,0,34
C[C@@H]1CNc2c(sc3ccc4nc(-c5ccc(O)cc5)ccc4c23)C(=O)N1,29,48,10,3,22,11,8,52,45,0
CN1CCN(CCNc2nc3cc(Oc4ccc(NC(=O)Nc5cc(C(F)(F)F)ccc5F)cc4)ccc3[nH]2)CC1.Cl.Cl [GW768504],0,51,23,0,0,0,0,0,0,0
CCn1c(-c2nonc2N)nc2cncc(CNC3CCNCC3)c21.Cl [SB-747651],39,5,5,13,0,8,0,0,0,1
CN(c1cccc(CNc2nc(Nc3ccc4c(c3)CC(=O)N4)ncc2C(F)(F)F)c1)S(C)(=O)=O,51,46,3,16,0,0,0,0,0,0
CCOC(=O)N1CCC(n2cnc(-c3ccc(F)cc3)c2-c2ccnc(N)n2)CC1 [SB-219952],0,60,2,0,33,28,0,0,10,15

Structure (SMILES),%Inh [1] [%],%Inh [2] [%],%Inh [3] [%],%Inh [4] [%],%Inh [5] [%],%Inh [6] [%],%Inh [7] [%],%Inh [8] [%],%Inh [9] [%],%Inh [10] [%]
O=C(Nc1ccc(Oc2ccc3nc(NC(=O)C4CC4)cn3n2)c(F)c1)c1cccn(-c2ccccc2)c1=O,0,99.9,88,62,0,19,28,31,1,16
O=C(Nc1n[nH]c2cc(-c3ccco3)ccc12)C1CC1 [SB-737447],100,37,28,0,5,0,9,0,0,8
CNC(=O)c1ccccc1Nc1nc(Nc2cccc(CS(C)(=O)=O)c2)ncc1C.O=CO [GSK1520489],85,99.9,99.9,99.4,71,76,7,54,2,0
CCNCC(Cc1ccccc1)NC(=O)c1cc(Br)c(-c2ccnc3[nH]ccc23)s1.Cl.Cl (stereo not drawn) [GSK1383280],39,15,14,19,0,0,0,2,0,12
FC(F)(F)c1cc(Br)cc(Nc2nccc(-c3cnn4ncccc34)n2)c1 [GW810578],32,0,0,0,6,15,13,2,25,10
COc1ccc(Nc2nccc(N3CCC(NC(=O)c4cccc(C#N)c4)C3)n2)cc1 (stereo not drawn) [GSK1379730],0,0,0,9,4,24,0,0,0,0
COc1cc2c(Nc3ccc(NC(=O)c4ccccc4)cc3)ncnc2cc1OCCCN1CCOCC1 [GSK301329],0,16,0,20,0,0,0,0,0,10
CC(C)c1nc(-c2cccc(NS(=O)(=O)c3ccccc3)c2)c(-c2ccnc(Nc3ccc4c(c3)CN(C)CC4)n2)s1 [GSK1649598],25,99.8,97.3,98.7,93.5,99,24,94.5,80,100
O=C(Nc1cccc(C(F)(F)F)c1)c1cccc(Oc2ccc3nccn3n2)c1,0,98.5,17,76,0,0,24,8,0,14
COc1cc(Nc2nccc(N3CCC(NC(=O)c4cccc(C#N)c4)C3)n2)cc(OC)c1OC (stereo not drawn) [GSK1379751],75,0,0,3,0,98.8,0,0,0,4
COc1cc2ncn(-c3cc(OCC4CCCCC4)c(C(N)=O)s3)c2cc1OC [GSK204559],55,0,0,14,0,5,18,32,0,11
CN(c1ccccc1CNc1nc(Nc2ccc3c(c2)CC(=O)N3)ncc1C(F)(F)F)S(C)(=O)=O,10,25,7,5,28,0,0,0,0,0
Cn1ccc2ncnc(Oc3ccc(NC(=O)Nc4cccc(C(F)(F)F)c4)c(Cl)c3)c21,0,88,19,21,1,0,0,47,0,5
Cc1cccc2c(-c3ccncc3)c(-c3ccc(F)cc3)nn12.Cl [GW461487],14,0,0,5,18,9,0,11,0,18
C[C@@H]1CCN(C(=O)N2CCCC2)C[C@@H]1N(C)c1ncnc2[nH]ccc12,31,51,9,0,1,0,3,0,0,7
Cc1ccc2c(-c3ccnc(Nc4ccc(C(F)(F)F)cc4)n3)cnn2n1 [GW819776],12,36,28,1,11,0,0,0,0,5
